# Data taken from the supplement of paper PMC6555819.
# Legend:
# Experiment in all cases: PBM binding z-score (relative to random genomic background probes); higher = stronger binding; sequences stand for … in GC…GCGATTGACAGCGTAGAATGAAGG
# [1] = tested on: FXR:RXRa (NR concentration 270 nM, RXRa partner concentration 90 nM)
# Method in brief: (§1)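 On custom Agilent 4×180K arrays, double-stranded probes with 34-nt variable regions carried direct-repeat seeds, single-nucleotide variants, half-site ablations or random human genomic background. Ligand-free nuclear receptor dimers were applied for 1 h, and binding was read with antibodies against each partner (one per run). Binding z-scores come from regression-normalized fluorescence, with the random background probes as reference.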
# [2] = tested on: LXRa:RXRa (NR concentration 270 nM, RXRa partner concentration 90 nM)
# Method in brief: as §1
# [3] = tested on: LXRa homodimer (NR concentration 270 nM)
# Method in brief: as §1
# [4] = tested on: LXRb:RXRa (NR concentration 270 nM, RXRa partner concentration 90 nM)
# Method in brief: as §1
# [5] = tested on: LXRb homodimer (NR concentration 270 nM)
# Method in brief: as §1
# [6] = tested on: PPARa:RXRa (NR concentration 270 nM, RXRa partner concentration 90 nM)
# Method in brief: as §1
# [7] = tested on: PPARg:RXRa (NR concentration 180 nM, RXRa partner concentration 90 nM)
# Method in brief: as §1
# [8] = tested on: PPARg:RXRa 270nM:90nM, anti-RXR (NR concentration 270 nM, RXRa partner concentration 90 nM)
# Method in brief: as §1
# [9] = tested on: PPARg:RXRa 30nM:10nM, anti-RXR (NR concentration 30 nM, RXRa partner concentration 10 nM)
# Method in brief: as §1
# [10] = tested on: PPARg:RXRa 90nM:30nM, anti-RXR (NR concentration 90 nM, RXRa partner concentration 30 nM)
# Method in brief: as §1
Sequence,PBM binding z-score [1],PBM binding z-score [2],PBM binding z-score [3],PBM binding z-score [4],PBM binding z-score [5],PBM binding z-score [6],PBM binding z-score [7],PBM binding z-score [8],PBM binding z-score [9],PBM binding z-score [10]
GCTAGTTGGTCAGTAAAAGGTCGCACACCGGTCG,0.649,1.35,0.422,1.28,-0.0717,2.31,0.999,2.68,0.448,2.08
CCTAGTTGGTCAAGGTCACAAACGCTATAGGTAC,3.97,3.32,1.64,3.45,0.933,3.93,3.16,3.43,1.09,2.53
CGTCCAAGGTCAGAGAGGTCAGTGAGTGCCGAGT,6.29,5.06,3.37,4.79,0.412,5.19,3.71,4.4,0.893,2.59
ATACCAGGGTGATCGTGAGGTCGTTGATACTAAC,1.34,1.44,0.904,1.5,0.0794,1.82,0.781,0.722,0.104,0.486
ACTATTAGTTGACTCAGGGCAACCGATACGACGC,0.117,0.225,0.326,0.195,0.862,0.023,0.893,0.163,0.201,0.123
TGAATGCGGTTATAAGATCAGGGAACGTTGCAAA,-0.202,-0.262,-0.342,-0.407,-0.259,-0.272,-0.0336,0.0368,0.119,-0.242
AGAATGAGGTTAAGAGCAGGGAAACAGAATACAT,2.07,1.9,-0.281,1.52,-0.266,3.4,1.98,2.15,0.589,1.22
ATCTCTAGGTAAGACTCAGTTTAGTGAAGAACGC,0.613,0.734,0.489,0.362,0.843,-0.0694,0.158,0.112,0.213,0.579
TTACCAACGTGAAGGTCGTTGATCCCTCTGTAGA,1.87,1.9,0.292,1.88,-0.33,1.35,0.00743,0.541,0.511,0.656
TAGCCTAGGTCAGATCAGGCCAGTATACGCTATA,2.57,1.55,-0.196,0.898,-0.239,1.69,0.794,0.923,0.0567,0.604
ATCGAAAGGTCGTGAGGCGAGTATACAGAAAGGC,5.83,4.11,0.273,3.21,0.391,5.07,3.85,4.18,1.56,2.61
TCATATAGGTAAAGGTGAAGGTCGAACGATATGA,1.28,1.29,-0.098,1.57,0.0286,3.41,4.01,4.29,4.42,4.54
AGTCAAAGTTCAGGACGAGGTAACGTAGAGCACG,4.1,3.8,1.01,2.04,0.385,3.59,4.68,4.62,2.13,3.9
TAGCCTAGGTCATGGGCCAGCATACCACGCGAAC,4.04,3.14,0.0336,2.05,-0.463,3.9,3.38,3.53,1.26,2.69
TAGCCTAGGTTAGATCGGGCCAGTATACGCTATA,0.436,-0.519,-0.629,-0.408,-0.862,-0.226,0.102,-0.562,-0.333,-0.187
CCTAGCAGGCCAGAGTCACTCAAGCATTTCGCTT,-0.525,-0.329,-0.444,-0.519,-1.47,-0.299,-0.117,-0.25,-0.904,-0.753
GCCTACGGGTCAAAGGTTATAGCATGAATAGAAT,7.04,5.56,0.447,5.59,-0.175,6.6,10.4,8.66,7.8,9.24
TCTAGCAGACCAGAGGGTCACTCAAGAGGTACGG,0.955,0.817,-0.662,1.1,-1.39,2.15,0.882,1.31,1.8,1.61
CAAACTAAGTCAAGAGGTCAAAGTCCGCTTCCCG,5.6,5.87,5.56,5.06,1.95,5.52,4.19,5.54,2.73,4.86
CTACCAAGGTGAACAAGGTCGTTGAATACTATTC,1.52,1.23,0.0934,1.87,-0.659,2.68,1.19,1.39,0.333,0.702
TCATATAGGTAATACAGGCGAAAGTCGGCATCTA,0.743,0.759,0.19,0.501,-0.147,1.06,0.851,2.29,4.01,3.08
TTACCCAGGTGAAAGGTCGTTGATGCACGCCTTG,2.92,3.07,0.858,2.75,-0.247,5.24,9.35,8.61,7.49,10.2
CCTACTGGGCCAACGTCATTGATCAGTCAAAGCA,-0.18,-0.496,-0.262,-0.492,-0.8,0.419,0.876,0.556,-0.362,0.3
CCTACTGGGCCATCAGGTCATTGAGATCAACGTT,1.65,1.44,1.22,1.45,-0.336,2.93,3.04,3.58,1.41,3.12
